The values below come from PubChem BioAssay (NCATS).

Inconclusive results are not listed. Entries that show only a call come without a potency. Active and inactive are the calls of the source. The call rests on the fitted dose curve; in most records, active means well fitted inhibition curve with a large enough effect in the signal ratio, with a control signal flat (not every such curve was filed as active); inconclusive means small, poorly fitted or top-dose-only effect, or effect the other way, or a change in a side signal; inactive means flat fitted curve, though single readings scatter; the % refers to the signal ratio.

The target of the assay is Glucocorticoid receptor (Homo sapiens) (UniProt P04150). Nature of the assay: qHTS assay for small molecule antagonists of glucocorticoid receptor signaling (AID 588533). The settings on record: HeLa MMTV-bla, GRE beta-lactamase ratio, antagonist mode, 18 h; series mostly up to 76.8 µM. The source says: NIH Chemical Genomics Center [NCGC] U.S. Environmental Protection Agency [EPA] National Institutes of Environmental Health Sciences [NIEHS] National Toxicology Program [NTP] NCGC Assay Overview The Glucocorticoid receptor (GR), a nuclear receptor subfamily member and its natural ligands includes […] etc. The GR is a validated drug target for inflammation. GR ligands such as dexamethasone are clinically available as anti-inflammatory drugs. Glucocorticoids implicate a role in carbohydrate, protein and lipid metabolisms and programmed cell death. They are also a component of many chemotherapy regimens for the treatment of leukemias, lymphomas, and myelomas because of their role in the induction of apoptosis.
Chain of Glucocorticoid receptor (Homo sapiens) (P04150 whole entry, looked up): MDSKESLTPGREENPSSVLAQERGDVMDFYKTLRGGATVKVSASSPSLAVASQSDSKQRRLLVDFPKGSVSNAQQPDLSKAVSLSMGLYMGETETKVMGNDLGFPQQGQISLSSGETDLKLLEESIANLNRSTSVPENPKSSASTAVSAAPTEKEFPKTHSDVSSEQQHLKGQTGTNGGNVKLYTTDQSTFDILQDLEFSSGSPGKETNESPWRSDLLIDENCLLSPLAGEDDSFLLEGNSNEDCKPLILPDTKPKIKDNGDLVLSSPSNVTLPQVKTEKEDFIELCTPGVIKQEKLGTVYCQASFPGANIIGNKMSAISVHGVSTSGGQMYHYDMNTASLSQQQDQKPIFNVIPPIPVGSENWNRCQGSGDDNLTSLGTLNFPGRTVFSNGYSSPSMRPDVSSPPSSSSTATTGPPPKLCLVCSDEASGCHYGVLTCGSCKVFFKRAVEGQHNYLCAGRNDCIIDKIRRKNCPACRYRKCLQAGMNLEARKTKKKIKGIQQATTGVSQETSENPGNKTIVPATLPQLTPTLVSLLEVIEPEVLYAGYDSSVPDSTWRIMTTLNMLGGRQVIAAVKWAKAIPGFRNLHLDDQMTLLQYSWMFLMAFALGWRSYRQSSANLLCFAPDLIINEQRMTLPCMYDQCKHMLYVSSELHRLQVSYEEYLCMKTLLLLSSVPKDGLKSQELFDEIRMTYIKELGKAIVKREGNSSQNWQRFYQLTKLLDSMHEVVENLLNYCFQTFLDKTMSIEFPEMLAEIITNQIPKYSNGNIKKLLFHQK
NCGC Assay Protocol Summary Using a beta-lactamase reporter-gene under control of glucocorticoid response element (GRE), a cell-based assay [CellSensor MMTV-bla HeLa cell line assay developed by Invitrogen] was used to measure GR ligands signaling. CellSensor MMTV-bla HeLa cells were used with assay medium containing 1% charcoal/dextran treated FBS, 0.1 mM NEAA, 1 mM sodium pyruvate and 25mM HEPES. The assay was performed in clear bottom black Greiner 1536-well plates. Library compounds were measured for their ability to inhibit the reporter gene activity. Compounds were screened in a titration series in 1536-well format. […] Data was normalized relative to Dexamethasone control (2 nM, 100%), and DMSO only wells (basal, 0%). Concentration-response titration points for each compound were fitted to the Hill equation yielding concentrations of half-maximal inhibition (IC50) and maximal response (efficacy) values. qHTS protocol for GR beta-lactamase assay in antagonist mode [Step] [Parameter] [Value] [Description] 1. Reagent; 5 uL; 1500 cells/well 2. Incubation; 37 C for 3-5 hrs 3. Compounds; 23 nL; 0.59 nM to 92 uM 4. […] Agonist (Stimulator); 1uL; Dexamethasone at 2 nM (final) concentration 6. Incubation; 37 C for 18 hrs 7. Detection reagent; 1 uL of CCF4-dye 8. Incubation; RT for 2 hrs 9. Detection; Fluorescence; Envision plate reader
`Nc1ccccc1`: the Potency entry was “inactive”.

Turning to `CCCC(C)(COC(N)=O)COC(N)=O`, the Potency entry is “inactive”.

In the case of `C[C@]12CCC(=O)C=C1CC[C@@H]1[C@@H]2CC[C@@]2(C)[C@H]1CC[C@]2(C)O`, the Potency is 15.8 µM (active).

Turning to `O=P1(N(CCCl)CCCl)NCCCO1` (configuration not stated), the Potency result was “inactive”.

Regarding `CCC(C)(C)c1ccc(O)cc1`, the Potency result was “inactive”.

For `NCCc1ccc(O)cc1`, the Potency result was “inactive”.

Take `COc1cc(OC)c(OC)cc1C=O`: the Potency result is “inactive”.

As to `COP(=S)(OC)Oc1ccc(SC)c(C)c1`, the Potency entry is “inactive”.

Regarding `COP(=S)(OC)SCN1C(=O)c2ccccc2C1=O`, the Potency result was “inactive”.

As for `Nc1nc(N)nc(NC2CC2)n1`, the Potency result was “inactive”.

`CCOC(=O)CC(SP(=S)(OC)OC)C(=O)OCC` (configuration not stated): the Potency entry was “inactive”.

On to `Clc1ccc(C(c2ccc(Cl)cc2)C(Cl)(Cl)Cl)cc1`, for which the Potency entry was “inactive”.

As to `CC1(C)C(C=C(Cl)Cl)C1C(=O)OC(C#N)c1cccc(Oc2ccccc2)c1` (configuration not stated), the Potency result is “inactive”.

Consider `COP(=S)(OC)Oc1cc(Cl)c(Cl)cc1Cl`, for which the Potency result was “inactive”.

For `COC(=O)C(c1ccccc1)C1CCCCN1` (configuration not stated), the Potency entry was “inactive”.

Regarding `CC(C)NC(C)C`, the Potency entry is “inactive”.

`C[C@]1(O)CC[C@H]2[C@@H]3CCC4=CC(=O)CC[C@]4(C)[C@@]3(F)[C@@H](O)C[C@@]21C`: the Potency is 10 µM (active).
